Bioassay records as filed in PubChem.
Mtb FBA inh: Mtb FBA enzyme inhibitors, primary screen, biochemical, fluorescence, strain H37Rv; Fructose-bisphosphate aldolase (Mycobacterium tuberculosis (strain ATCC 25618 / H37Rv)), …; purified M. tuberculosis FBA, fluorescence read-out; inhibition, % at 1 µM; 2.3% of 360,000 active; AID 588726, 2011; in the data active = inhibition above about 27%;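 note: 0% = vehicle and 100% = reference inhibitor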
Autofluor counter: counter-screen for toxin protease inhibitors: compound fluorescence | compound autofluorescence counterscreen, microsphere flow cytometry; hits give high values | fluorescence intensity (test concentration not listed) | 3.1% of 360,000 active | AID 624483; in the data active = fluorescence intensity above about 16000; inconclusive = no clear call, values can overlap the other calls
BoNT A protease: BoNT/A light chain protease inhibitors, primary screen, biochemical, flow cytometry, MLPCN library | multiplex microsphere protease substrate cleavage | inhibition, % at 10 µM | 0.17% of 360,000 active | AID 588499, 2011; note: plate controls were buffer without enzyme for full effect and enzyme alone for no effect
Anthrax LF inh2: Bacillus anthracis LF protease inhibitors, primary screen, biochemical, multiplex microsphere, MLPCN library | 0.12% of 360,000 active | multiplex microsphere protease cleavage assay | inhibition, % at 10 µM | Lethal factor (Bacillus anthracis), P15917 | AID 588501, 2011; note: plate controls were buffer without enzyme for full effect and enzyme alone for no effect
Target sequence (P15917 whole entry, looked up): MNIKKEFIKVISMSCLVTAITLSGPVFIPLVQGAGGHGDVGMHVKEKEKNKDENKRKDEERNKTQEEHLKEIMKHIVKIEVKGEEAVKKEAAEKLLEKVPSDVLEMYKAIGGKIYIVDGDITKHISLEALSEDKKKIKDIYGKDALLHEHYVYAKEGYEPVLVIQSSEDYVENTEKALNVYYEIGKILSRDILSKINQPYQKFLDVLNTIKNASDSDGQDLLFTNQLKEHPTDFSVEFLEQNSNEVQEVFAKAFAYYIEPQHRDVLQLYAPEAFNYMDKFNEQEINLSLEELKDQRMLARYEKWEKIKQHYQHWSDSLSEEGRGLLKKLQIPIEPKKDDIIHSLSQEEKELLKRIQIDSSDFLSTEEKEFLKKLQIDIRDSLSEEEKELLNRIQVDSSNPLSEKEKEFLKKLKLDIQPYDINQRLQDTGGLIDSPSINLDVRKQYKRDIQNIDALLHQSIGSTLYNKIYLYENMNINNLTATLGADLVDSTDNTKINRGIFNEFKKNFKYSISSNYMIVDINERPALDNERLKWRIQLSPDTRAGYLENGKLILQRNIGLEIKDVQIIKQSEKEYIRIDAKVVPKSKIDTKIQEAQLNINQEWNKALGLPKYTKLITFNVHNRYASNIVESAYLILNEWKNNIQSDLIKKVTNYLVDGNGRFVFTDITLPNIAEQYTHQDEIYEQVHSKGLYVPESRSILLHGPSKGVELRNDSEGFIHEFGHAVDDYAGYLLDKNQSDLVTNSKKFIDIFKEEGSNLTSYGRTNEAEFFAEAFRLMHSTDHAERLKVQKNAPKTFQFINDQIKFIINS
BoNT F protease: BoNT/F light chain protease inhibitors, primary screen, biochemical, flow cytometry, MLPCN library; Botulinum neurotoxin type F light chain protease (Clostridium botulinum); Multiplex microsphere protease cleavage assay; inhibition, % at 10 µM; 0.22% of 360,000 active; AID 588497, 2011; in the data active = inhibition above about 35%, passing the limit was not always enough; inconclusive = no clear call, values can overlap the other calls; note: plate controls were buffer without enzyme for full effect and enzyme alone for no effect
GDH-TPI inh: GDH-TPI coupling enzyme inhibitors, primary screen, artefact control for M. tuberculosis FBA inhibitor project, biochemical, absorbance, full deck | GDH-TPI coupled enzyme counterscreen, NADH absorbance | inhibition, % at 4.8 µM | 1.2% of 360,000 active | AID 588335, 2011; in the data active = inhibition above about 30%;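 note: 0% = DMSO wells and 100% = wells lacking the enzyme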
* hit, by the source's call; ? = inconclusive; . = no result given; + = active, no number. In the library only some 6.7% were active in any assay of this set; here they are far more common. Cut-off read from the data, not from the text of the source, unless noted: active = inhibition above about 30%; inconclusive = no clear call, values can overlap the other calls; inactive = below that.

SMILES	Mtb FBA inh	Autofluor counter	BoNT A protease	Anthrax LF inh2	BoNT F protease	GDH-TPI inh
CCc1ccc(OCCNC(=O)c2cc(SC)ccc2Cl)cc1	-4	23443*	0	0	-2	4
CCc1nc(SCCO)c2oc3ccccc3c2n1	1	2822	0	-3	-5	9
CC(C(=O)Nc1ccccc1C(=O)N1CCCC1)n1nnc2ccccc21 (stereo not drawn)	4	21214*	-3	0	-5	-6
COc1ccc(C(C[N+](=O)[O-])c2c(-c3ccccc3)cc3ccccn23)cc1OC (stereo not drawn)	1	7282	1	11	-12	12
CCCNC(=O)COC(=O)c1ccccc1OCC(=O)Nc1ccc(Br)cc1	0	7139	2	0	8	7
Cc1ccc(NC(=O)N2CCC(c3nc4c(nnn4Cc4cccc(Cl)c4)c(=O)[nH]3)CC2)cc1	0	9870	0	-2	-10	0
Cc1cc(C)c(/C=N/n2c(C)cc(C)c(C#N)c2=O)c(C)c1	1	2339	0	-2	3	8
COc1ccc(-c2cc(-c3cc(F)ccc3O)[nH]n2)cc1OC	-3	22604*	?	-2	-1	-7
Cc1cc(=O)oc2c3c(cc(OCC(=O)N4CCC(C(=O)O)CC4)c12)OC(C)(C)CC3	+	4128	0	-4	-6	22
Cc1cccc(OCC(=O)N/N=C/C=C/c2ccco2)c1	0	2448	1	0	-2	10
CC(C)c1ccc(CNc2ncccn2)cc1	3	4222	-2	-4	5	9
c1ccc2c(Nc3nc(N4CCOCC4)c4ccccc4n3)cccc2c1	7	2241	0	-3	0	8
O=C(COC(=O)c1ccc([N+](=O)[O-])o1)NC1CCS(=O)(=O)C1 (stereo not drawn)	3	2021	0	1	4	9
COc1cc(/C=N\Nc2nc3ccccc3o2)cc(OC)c1OC	5	5787	?	4	32	34*
O=C(NCC(=O)N1CCCC(C(F)(F)F)C1)c1ccc2ccccc2c1 (stereo not drawn)	2	5170	-1	-2	5	-7
CN1CCc2c(sc3c2c(=O)n(-c2cccc(Cl)c2)c2nncn32)C1	6	3868	0	-3	-1	0
CCOc1cc(/C=N/Nc2nc3ccccc3[nH]2)cc(Br)c1OCC(=O)N(C)C	3	3175	0	-6	-13	34*
O=C(Nc1ccccc1C(=O)N/N=C/c1ccco1)c1ccccc1Cl	0	9824	0	-9	-6	28
COc1ccc(C#Cc2cccc(-c3nc(C(=O)NCCCN4CCOCC4)cc4c3[C@H](CCO)N(S(=O)C(C)(C)C)C4)c2)cc1OC (stereo partly drawn)	-1	6366	1	-7	-14	.
O=[N+]([O-])c1ccc(C=NNC(=S)Nc2ccc(F)cc2)cc1	0	4087	0	-1	2	28
CN1/C(=C/C2CC(=O)N(c3cccc4ccccc34)C2=O)C(C)(C)c2ccccc21 (stereo not drawn)	0	20679*	16	-12	16	2
COc1cccc(NC(=O)C2CCN(c3ncccn3)CC2)c1	4	9076	0	0	-1	-13
Fc1ccccc1-c1ccc(/C=N/Nc2nc3ccccc3[nH]2)o1	4	2573	0	-3	-15	16
CCn1c(Cc2ccccc2)nnc1SCC(=O)OC(C)C	-1	21705*	7	3	7	5
CC(C)Nc1nc(NC(C)C)nc(Oc2ccc(OCc3ccccc3)nn2)n1	-3	2658	0	-1	-8	2
C=CCn1c(SCc2ccc(C#N)cc2)nnc1-c1cccc(OC)c1	2	3591	0	-2	16	9
CCOC(=O)c1nc(-c2ccccc2)oc1N(C)C	131*	3445	-1	-1	-2	15
